# hgDAF12 agonist – hgDAF-12 agonism, primary luciferase screen | HEK293 GAL4-hgDAF12 UAS-luciferase reporter, agonist luminescence; normalized to butyrate control | activation, % at 6.8 µM | 1.8% of 370,000 active | AID 687014;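 active means activation above a cutoff set at the mean of all screened compounds plus 3 SD, cut at about 10% in these data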;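 further: 0% = DMSO wells and 100% = sodium butyrate wells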
# hcDAF12 agonist – activates DAF-12 receptor from parasite H. contortus. HEK293 hcDAF-12 lit1-tk-luc reporter, luminescence; 0% DMSO, 100% Δ7-dafachronic acid. activation, % at 6.8 µM. 1.4% of 370,000 active;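 active means activation above the mean of all tested compounds plus 3 SD, cut at about 5.5% in these data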;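 further: 100% = response to 3 µM Δ7-dafachronic acid high control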
# ssDAF12 agonist – activators of S. stercoralis DAF-12 nuclear receptor; AID 652126; 1% of 370,000 active; HEK293 ssDAF-12/GRIP1 lit1-tk-luc reporter, luminescence; % of 3 µM dafachronic acid response; activation, % at 6.8 µM;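 active means activation above the mean over all tested compounds plus 3 SD, cut at about 0.9% in these data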;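 further: 0% = DMSO-only wells and 100% = 3 µM delta7-dafachronic acid wells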
# DAX1 inh-1 – inhibits human nuclear receptor DAX1. AID 504766. HEK293 Gal4-DAX1 luciferase reporter, luminescence. P51843. inhibition, % at 6.75 µM. 0.99% of 340,000 active;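 active means inhibition above the mean over all tested compounds plus 3 SD, cut at about 4.2% in these data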;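 further: 0% = DAX1-transfected cells with DMSO and 100% = empty-vector control cells with DMSO; inhibition shows as a rise in luminescence from relieved DAX1 repression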
# DAX1 inh-2 – blocks DAX1 repression of SF-1 activated StAR promoter; HEK293T StAR-luciferase reporter, SF-1/DAX-1 repression relief; inhibition, % at 6.8 µM; 1.1% of 370,000 active;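 active means inhibition above the mean over all tested compounds plus 3 SD, cut at about 3.6% in these data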;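 further: 0% = DAX-1 cells with DMSO and 100% = cells lacking DAX-1 with DMSO; higher inhibition means more luminescence from relief of DAX-1 repression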
# LXRb hcDAF ctr – activates human LXR-beta, counter-screen for hcDAF-12 agonists. HEK293 Gal4-LXR tk-luc reporter, luminescence, 24 h; normalized: DMSO 0%, positive control 100%. 3,400 tested, under 10 active. shares compounds with hcDAF12 agonist. activation, % at 6.8 µM. AID 743027;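 active means mean percent activation of the reporter above a cutoff set as the average over tested compounds plus their standard deviation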
# Target sequence (P55055 whole entry, looked up, the tested form may be a part): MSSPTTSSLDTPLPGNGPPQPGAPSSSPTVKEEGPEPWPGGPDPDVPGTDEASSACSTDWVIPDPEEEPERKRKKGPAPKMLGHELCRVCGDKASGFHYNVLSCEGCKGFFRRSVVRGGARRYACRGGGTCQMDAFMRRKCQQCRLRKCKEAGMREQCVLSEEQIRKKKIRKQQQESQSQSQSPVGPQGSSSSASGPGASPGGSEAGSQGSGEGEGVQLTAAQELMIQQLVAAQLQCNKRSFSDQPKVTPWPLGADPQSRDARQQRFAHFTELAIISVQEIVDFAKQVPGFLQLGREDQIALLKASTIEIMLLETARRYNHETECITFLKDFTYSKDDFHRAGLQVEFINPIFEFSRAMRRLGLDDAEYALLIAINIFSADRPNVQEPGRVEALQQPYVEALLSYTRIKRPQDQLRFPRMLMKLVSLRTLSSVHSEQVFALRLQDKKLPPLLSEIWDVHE
# hcDAF12 ag – hcDAF-12 agonism, confirmation assay | HEK293 hcDAF-12 lit1-tk-luc reporter, luminescence; % of Δ7-dafachronic acid response | activation, % at 6.8 µM | shares compounds with hcDAF12 agonist | 61% of 3,400 active | AID 743032;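 active means mean activation across triplicate tests above the threshold derived from the earlier primary screen, cut at about 5.5% in these data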;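 further: 0% = DMSO only wells and 100% = 3 µM Δ7-dafachronic acid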
# The depositor's hits bear a star; / = no result given. Most compounds without a hit are left out; they make up all but 4.1% or so of the library.
SMILES,hgDAF12 agonist,hcDAF12 agonist,ssDAF12 agonist,DAX1 inh-1,DAX1 inh-2,LXRb hcDAF ctr,hcDAF12 ag
COC(=O)[C@]12C[C@H](CC(=O)NCc3ccccc3)C(=O)N(Cc3ccc(Cl)cc3Cl)C1=C[C@H](C(C)C)O[C@@H]2C1CC1,5,-3,-1,/,0,/,/
Cn1c(-c2ccc3ccccc3n2)[n+](C)c2ccccc21,3,10*,-1,-1,0,0,2
Cc1ccc(Cl)c(OCC(=O)OCC(=O)c2ccc[nH]2)c1,1,0,-1,0,-1,/,/
O=C(NC(=S)Nc1cccc(NC(=S)NC(=O)c2ccccc2)c1)c1ccccc1,4,5,0,-2,-1,/,/
COC(=O)[C@H](C(C)C)N1Cc2nnn(Cc3ccc(C)cc3)c2-c2cc(F)ccc2S1(=O)=O,-3,0,-1,/,-1,/,/
Cc1nnc(NC(=O)c2ccc3ccccc3n2)s1,5,7.6*,0,2,4.3*,1,9.1*
Cc1ccc(C(=O)/C=C/c2c[nH]c3ccccc23)cc1,8,8.6*,0,2,1,0,4
Cc1ccc2nc(-c3ccc(O)c(O)c3)cn2c1,8,9.4*,0,-3,2,1,9.9*
COC(=O)c1cccc(Cn2ccc3ccc(-c4ccc5ccn(C(=O)C6CCC6)c5c4)cc32)c1,-3,0,-1,/,-2,/,/
COc1cc(C#Cc2c(C=O)n(C)c3ccccc23)cc(OC)c1,1,6.9*,0,0,0,0,3
CCOc1cc(CCNC(=O)c2cc3ccsc3n2C)ccc1OC,0,0,-2,/,-1,/,/
O=C(NCc1ccccc1)c1ccc(Cl)c(NC2=NC3CS(=O)(=O)CC3S2)c1 (stereo unspecified),7,0,-1,2,1,/,/
CC(=O)Nc1ccc(S(=O)(=O)Nc2nc3ccccc3nc2N2CCc3ccccc3C2)cc1,8,11*,2.2*,1,3,0,6.7*
Fc1ccccc1-c1nc(-c2ccccc2)no1,10,10*,1.9*,1,4,2,18*
COC(=O)[C@@]12CCCCC3=C1N(CCC3)C(=O)[C@H]2CC(=O)N1CCCCC1,3,1,-1,/,0,/,/
CC(=O)CC[C@@H]1CC[C@]2(CCCN(C(=O)c3ccccc3)C2)O1,2,1,-1,/,0,/,/
Cc1ccc2c(c1)CCCN2C(=O)c1cccs1,0,7.4*,1,0,1,0,3
O[C@H](COc1cccc(Br)c1)CN1CCC(C(O)(c2ccccc2)c2ccccc2)CC1,0,-2,-2,/,-1,/,/
Cc1ccc(O)c(-c2cc(-c3ccccc3F)[nH]n2)c1,10,11*,0,1,1,1,9.4*
Cc1cccc(NC(=S)NCCC(C)C)c1,2,1,-1,-2,0,/,/
CCOc1ccc(C(=O)NCCc2ccccc2)cc1,7,6.6*,0,-2,5.7*,1,9.2*
Cc1cccc(NCc2nc3ccccc3n2C)c1,10,7.5*,1,2,2,0,6.9*
COc1cc(/C=N/Nc2ccc(C(=O)O)cc2)ccc1O,6,6.8*,0,-2,3,1,6.4*
CC(=O)Nc1cccc(-c2nc3ccccc3o2)c1,1,-2,-1,-2,1,/,/
CCOC(=O)N1CCN(C(=O)C[C@H]2C[C@@]3(C(=O)OC)C(=C[C@H](C(C)(C)C)O[C@@H]3C)N(Cc3ccc4c(c3)OCO4)C2=O)CC1,-2,-1,-1,/,0,/,/
SMILES,hgDAF12 agonist,hcDAF12 agonist,ssDAF12 agonist,DAX1 inh-1,DAX1 inh-2,LXRb hcDAF ctr,hcDAF12 ag
COc1ccc([C@H]2Cc3cccc(O)c3C(=O)O2)cc1O,3,3,0,2,-1,/,/
Cc1nn(C(=O)c2cc3sccc3[nH]2)c(C)c1C,10*,8.1*,0,3,2,1,11*
Brc1ccc(-c2nnc(-c3ccco3)o2)cc1,9,5,-1,2,1,/,/
CCOC(=O)c1c(C)oc2c1c(C(c1ccncc1)N1CCOCC1)c(O)c1ccccc12 (stereo unspecified),3,0,0,/,0,/,/
Fc1ccccc1-c1n[nH]c(=S)n1N=Cc1cccc(OCc2ccccc2)c1,0,-4,-1,/,-2,/,/
COc1ccc(/C=[N+](\[O-])C2N(c3ccccc3)C(=S)SC2(C)C)cc1OC (stereo unspecified),3,9.3*,-1,2,0,0,0
c1ccc(-c2noc(-c3cccc4ccccc34)n2)cc1,12*,17*,2.9*,3,3.7*,1,16*
C[C@@H]1COc2cccc(F)c2S(=O)(=O)N1C,2,-2,-1,/,1,/,/
CSc1nnc(NC(=O)C2CCCCC2)s1,2,0,0,0,0,/,/
Nc1c(Cl)c(Cl)nc(C(=O)N/N=C/c2ccco2)c1Cl,3,6.9*,0,-1,0,0,3
CCC(=O)Nc1ccc2c(c1)C(=O)N(C)[C@@H]1CC[C@@H](CC(=O)NCCN3CCCCC3)O[C@H]1CO2,5,-2,-1,/,0,/,/
CC(=O)N[C@@H](Cc1ccc(O)cc1)CN1C(N)=NC[C@@H]1CC(C)C,1,6.8*,0,0,1,0,0
N#C/C(=C/c1ccc([N+](=O)[O-])cc1)C(=O)Nc1ccccc1O,6,11*,0,3,0,0,5
CCCCCN1C(=O)/C(=C/c2c(N3CCc4ccccc4C3)nc3ccccn3c2=O)SC1=S,6,6.8*,0,6.0*,2,0,5
CCN(CC)C(=S)SCC(=O)c1c(C)[nH]c2ccccc12,1,1,-1,0,0,/,/
CCCc1cc2c(OC)ccc(O)c2c(=O)n1C,-1,-1,-1,/,1,/,/
Cc1ccc2nc3sc(C(=O)N4CCN(C)CC4)cc3cc2c1,2,0,-2,/,/,/,/
Cc1ccc(Nc2nc3ccccc3nc2-n2nc(C)cc2C)cc1,6,8.8*,0,0,0,0,2
CCn1c(C)c(/C=N/Nc2nc3ccccc3s2)c2ccccc21,11*,12*,0,-1,1,0,4

# High-throughput results from PubChem.
